Rows were chosen to be rich in hits. Some 3.9% of all compounds tested hit in one or more screens of this group.
BoNT-A LC inh2 – blocks Botulinum neurotoxin A light chain protease; inhibition, % at 10 µM; multiplex microsphere protease substrate cleavage, flow cytometry; hit rate 0.17% among 360,000; AID 588499
Anthrax LF inh2 – anthrax lethal factor protease inhibition; P15917; multiplex microsphere protease cleavage assay, LF; inhibition, % at 10 µM; hit rate 0.12% among 360,000; AID 588501
Target sequence (P15917 whole entry, looked up): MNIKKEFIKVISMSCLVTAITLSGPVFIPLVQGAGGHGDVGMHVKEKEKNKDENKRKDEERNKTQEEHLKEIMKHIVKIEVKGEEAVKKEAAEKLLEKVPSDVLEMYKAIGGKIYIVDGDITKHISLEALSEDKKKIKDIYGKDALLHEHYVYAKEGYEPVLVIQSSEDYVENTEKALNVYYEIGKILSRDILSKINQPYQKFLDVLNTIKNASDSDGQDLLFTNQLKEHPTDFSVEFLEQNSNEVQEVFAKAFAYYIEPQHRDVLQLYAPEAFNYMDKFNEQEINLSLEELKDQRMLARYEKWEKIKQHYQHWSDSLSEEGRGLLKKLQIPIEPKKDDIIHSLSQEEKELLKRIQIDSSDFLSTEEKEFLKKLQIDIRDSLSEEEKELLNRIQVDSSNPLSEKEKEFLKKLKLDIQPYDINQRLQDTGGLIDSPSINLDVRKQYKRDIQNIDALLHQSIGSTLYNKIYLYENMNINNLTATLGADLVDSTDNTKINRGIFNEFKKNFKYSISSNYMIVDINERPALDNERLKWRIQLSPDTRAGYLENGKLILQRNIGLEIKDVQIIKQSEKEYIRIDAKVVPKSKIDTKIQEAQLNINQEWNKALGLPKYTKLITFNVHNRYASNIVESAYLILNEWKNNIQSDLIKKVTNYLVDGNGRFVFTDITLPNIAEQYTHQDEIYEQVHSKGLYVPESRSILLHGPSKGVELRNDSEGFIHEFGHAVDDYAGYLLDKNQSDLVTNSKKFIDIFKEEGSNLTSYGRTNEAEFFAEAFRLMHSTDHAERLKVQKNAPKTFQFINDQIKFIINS
MazEF act – activators of E. coli MazEF toxin-antitoxin RNase; AID 504720; P0AE70; hit rate 0.32% among 350,000; activation, % at 20 µM; FAM/BHQ RNA-DNA oligo cleavage fluorescence, 5 h; in the data active = activation above about 50%
Vc quorum ag – quorum light induction in luxS cqsA deficient V. cholerae; AID 588436; activation, % at 18.7 µM; V. cholerae BH1578 lux reporter, luminescence, 6 h; hit rate 0.16% among 350,000; in the data active = activation mostly above about 9.7%, no sharp cut-off; inconclusive = no clear call, values can overlap the other calls; inactive = mostly below about 3.7%
Bead autofluor – flagged as autofluorescent in microsphere protease counterscreen; hit rate 3.1% among 360,000; compound autofluorescence counterscreen, microsphere flow cytometry; hits give high values; AID 624483; fluorescence intensity (test concentration not listed); in the data active = fluorescence intensity above about 16000; inconclusive = no clear call, values can overlap the other calls
BoNT F protease – BoNT F light chain protease inhibition | Multiplex microsphere protease cleavage assay, flow cytometry | inhibition, % at 10 µM | hit rate 0.22% among 360,000 | AID 588497; in the data active = inhibition above about 35%, passing the limit was not always enough; inconclusive = no clear call, values can overlap the other calls
Each line names hits and unclear results; the compound was inactive in the other large screens. Rule as the data show it, unless noted: active = inhibition above about 30%; inconclusive = no clear call, values can overlap the other calls; inactive = below that.

COc1cccc(OC)c1-c1nn2c(-c3ccccc3Cl)nnc2s1	Bead autofluor 21844
CN(C)C(=O)CCSc1nnc(-c2ccncc2)o1	none
Brc1ccc(-c2nnc(-c3cccnc3)o2)cc1	BoNT F protease inconclusive
O=c1[nH]c(=O)n(-c2ccccc2)c(O)c1/C=C/C=Nc1ccccc1	none
CCc1nc2ccccc2c(C(=O)OCC(=O)NC(=O)c2cccn2C)c1C	none
CCc1nnc(NC(=O)CSc2nnc(CNc3ccc(F)cc3)n2C2CCCCC2)s1	Bead autofluor 16238
COC(=O)c1cc(Cl)c(NC(=O)/C=C/c2ccc(Cl)cc2)cc1OC	Bead autofluor 20164
N#C/C(=C/c1ccc(N2CCCCC2)o1)C(=O)Nc1ccc2ccccc2c1	Anthrax LF inh2 39, Bead autofluor 60126, BoNT F protease 65
Cc1ccc(NS(=O)(=O)c2ccc(CCC(=O)NC3CC3)cc2)cc1	Bead autofluor 23092
CC(C)C(=O)Nc1ccc2c(c1)nc1n2CCSC1	Bead autofluor 16136
Cc1nn(CCCC(=O)NCCc2ccc(Cl)cc2)c(=O)c2nn(-c3ccccc3)c(C)c12	none
Cc1cc(C(=O)COC(=O)C2=NNC(=O)CC2)c(C)n1-c1ccc(OC(F)F)cc1	none
COc1cccc(-c2ccc3c(c2)O[C@@H](CN(C)Cc2cncnc2)[C@@H](C)CN([C@H](C)CO)S3(=O)=O)c1	none
CCCSc1nnc(NC(=O)c2nc(SC)ncc2Cl)s1	BoNT-A LC inh2 inconclusive, Bead autofluor 19506
Clc1ccccc1CSc1nncn1NC/C=C/c1ccccc1	none
O=c1[nH]c(=O)n(C2CCCCC2)c(O)c1/C=C/C=Nc1ccccc1	MazEF act 95.6
CC(C)Oc1cccc(C(=O)NC(=S)Nc2ccc(Cl)c(C(=O)O)c2)c1	Bead autofluor 23433
COc1ccc(-c2nnc3sc(-c4ccco4)nn23)cc1OC	none
O=C(c1cc2c(s1)CCCC2)N1CCN(Cc2ccc3c(c2)OCO3)CC1	none
CC(C)Cc1ccc(/C=C/C(=O)NC2CC2)cc1	none
CC(C)(C)c1cc(NCCCn2ccnc2)n2ncc(-c3ccc(Cl)cc3)c2n1	BoNT-A LC inh2 inconclusive, Bead autofluor 25531
CC(=O)Nc1ccc(OC(=O)N2CCCCC2)cc1	Bead autofluor 22883
CCC1(C)Cc2c(C#N)c(N)sc(=S)c2CO1 (stereo not given)	BoNT-A LC inh2 75, Anthrax LF inh2 41
CC(C)(C)c1ccc(OCCNC(=S)NC(=O)c2cccnc2)cc1	none
O=c1c(-c2nnc(SCc3ccc(Cl)cc3)o2)cccn1Cc1ccccc1	Bead autofluor 22587
CCCCCCCCOc1ccc(C(=O)O)cc1	none
Cc1c(C)c2ccc(OCC(=O)NCCc3c[nH]c4ccccc34)cc2oc1=O	none (no result: MazEF act)
Cc1cc(Nc2cnc3ccccc3n2)n(-c2ccccc2)n1	Bead autofluor 17464
COc1cc(-c2nc(-c3cccnc3)no2)cc(OC)c1OC	none
CC1=CC(=O)N(c2cccc(C(F)(F)F)c2)C1c1ccc(Cl)cc1 (stereo not given)	Bead autofluor 23466
CC(NC(=O)c1cc2c(s1)CCCC2)C(C)(C)C (stereo not given)	Bead autofluor 16452
COc1ccc(S(=O)(=O)Nc2ccc(NC(C)=O)cc2)cc1	Bead autofluor 23841
CN1CCC(N(C)C(=S)NCCc2ccccc2)CC1	none
Cc1ccccc1CN1CCN(CC(=O)NCc2ccccc2)C1=O	Bead autofluor 20841
CSC(=Nc1ccccc1)N=C(SCc1ccccc1)N(C)C	none
O=C(CCSc1nnc(-c2ccccc2)o1)N1CCOCC1	none
COc1ccccc1C(=O)N(CN1CCCC1=O)c1cccc(Cl)c1	Bead autofluor 22324
O=S(=O)(c1ccc2ccccc2c1)N1CCC(c2nc(-c3ccncc3)no2)CC1	none
COc1ccc(OCC(=O)N2CCN(C(=O)c3cccc4ccccc34)CC2)cc1	Bead autofluor 21547
Cc1ccc(C(=O)N2CCSCC2)cc1	Bead autofluor 20353
C=CCn1c(SCc2ccc(C#N)cc2)nnc1-c1cccc(OC)c1	none
CC(C)C(=O)Nc1cccc(C(=O)NCCc2ccc(S(N)(=O)=O)cc2)c1	BoNT-A LC inh2 inconclusive, Bead autofluor 20300
N#CCCn1c(-c2nonc2NC(=O)c2ccccc2Cl)nc2ccccc21	MazEF act 81.2
CCOC(=O)[C@]12CCC=C1N(Cc1ccco1)C(=O)[C@H](CC(=O)N1CCN(C(=O)c3ccco3)CC1)C2	none (no result: MazEF act, Vc quorum ag)
COc1ccccc1NC(=O)Nc1ncccc1C	Bead autofluor 22096
Cc1ccc(OCC(=O)N2CCN(c3nnc(-c4ccc(C)cc4)c4ccccc34)CC2)cc1	Bead autofluor 22360
COc1ccc(NC(C)=O)cc1NC(=O)CSc1nnc(-c2ccncc2)n1C	BoNT-A LC inh2 inconclusive, Bead autofluor 21036
Cc1cc(N2CCN(S(=O)(=O)c3ccc4c(c3)OCCO4)CC2)n2ncnc2n1	Bead autofluor 23595
Cc1ccc(S(N)(=O)=O)cc1NC(=O)c1ccc2c3c(cccc13)CC2	none (no result: BoNT-A LC inh2, Anthrax LF inh2, Bead autofluor, BoNT F protease)
CCOc1ccc2[nH]c(=O)c(C(c3nnnn3C3CCCCC3)N3CCN(C)CC3)cc2c1 (stereo not given)	none
Cc1cccc(C(=O)Nc2cccc(-c3cnc4ccccc4n3)c2)c1	MazEF act 53
COc1cccc(NC(=O)CN2C(=O)NC3(CCCCCC3)C2=O)c1	none
CCc1c(C(=O)Nc2ncn(Cc3cccc(C)c3)n2)csc1C	BoNT-A LC inh2 inconclusive, Bead autofluor 16518
NC(=S)Nc1cccc(F)c1	BoNT F protease inconclusive
CC(C)(C)OC(=O)NN1CC(=O)N2Cc3ccccc3C[C@@H]2C1=O	none
COc1cc([N+](=O)[O-])cc2cc(C(=O)N3CCCC3)c(=O)oc12	none
CCC(C)NC(=O)C1CCN(S(=O)(=O)c2cccs2)CC1 (stereo not given)	none
N#CCC(=O)Nc1ccc(C(=O)NCc2cccc(Cl)c2)cc1	none
COc1cc([C@@H]2C[C@H]3CN(c4ccccc4)C(=O)[C@]34CCCN24)cc(OC)c1OC	none
O=C(Oc1ccc(C(=S)N2CCOCC2)cc1)c1ccccc1F	none
COc1cccc(-c2csc3nnc(SCC(=O)c4ccc(NC(C)=O)cc4)n23)c1	none
CCCCC/C=C/C1=CC(=O)C[C@H](c2ccc(OC)cc2)C1	none
COc1ccc2nc(C)cc(Nc3ccc(C)cc3)c2c1	BoNT F protease inconclusive
Cc1cc(Cl)c(S(=O)(=O)N2CCN(c3ccc(F)cc3)CC2)cc1OCC(=O)NC1CCCCC1	Bead autofluor 16526
O=C1C2C(C(=O)N1/N=C/c1ccc(N3CCCCC3)o1)C1C=CC2C12CC2 (stereo not given)	none
COc1cccc(NC(=O)CN2C(=O)C3(OCCCO3)c3ccccc32)c1	BoNT-A LC inh2 inconclusive, Bead autofluor 22688
FC(F)(F)c1ccccc1Cc1c(-c2cccc(Cl)c2)nc2ccc(Cl)cn12	none (no result: MazEF act, Vc quorum ag)
